Active and inactive are the calls of the source. Rule for the calls: active = hit-call score of the fitted dose curve at least 0.9, where 1 is the maximum; inactive = score below 0.9.

A word on the AC50: it is the concentration giving half of the maximal activity seen.

The assay is described as follows: APR_HepG2_P-H2AX_72hr: Apredica 72-hour HepG2 Assay for H2AX Phosphorylation (AID 2282916). Conditions: imaging, actives raise or lower the signal. The procedure:
APR_HepG2_72hr is a cell-based, multiplexed-readout assay that uses HepG2, a human liver cell line, with measurements taken at 72 hours after chemical dosing in a 384-well plate.APR_HepG2_P-H2AX_72hr is one of 10 assay component(s) measured or calculated from the APR_HepG2_72hr assay. It is designed to make measurements of dna content, a form of viability reporter, as detected with fluorescence intensity signals by HCS Fluorescent Imaging technology.Data from the assay component APR_HepG2_P-H2AX_72hr was analyzed into 1 assay endpoint. This assay endpoint, APR_HepG2_P-H2AX_72hr, was analyzed with bidirectional fitting relative to DMSO as the negative control and baseline of activity. Using a type of viability reporter, measures of protein for gain or loss-of-signal activity can be used to understand the signaling at the pathway-level as they relate to the gene . Furthermore, this assay endpoint can be referred to as a primary readout, because this assay has produced multiple assay endpoints where this one serves a signaling function. To generalize the intended target to other relatable targets, this assay endpoint is annotated to the dna binding intended target family, where the subfamily is cellular response to DNA damage stimulus.
Cells were treated with dimethyl sulfoxide (DMSO) as a solvent control at a final concentration of 0.5% v/v or with compounds in DMSO with a resulting final DMSO concentration of 0.5% v/v. Compound treatment was done at concentrations of 0.39, 0.78, 1.56, 3.12, 6.24, 12.5, 25, 50, 100, and 200 uM in duplicate on each plate. Cells were treated with compounds for 1, 24, or 72 hr. Carbonyl […] m-chloro-phenylhydrazone (CCCP) and taxol were used as positive controls for mitochondrial function and cytoskeletal stability, respectively; DMSO served as the negative control for this experiment. Cells were fixed by the direct addition of 50 uL formaldehyde in Hank's Balanced Salt Solution (HBSS) to a final concentration of 3.7%. After incubation in the fixation medium for 30 min at room temperature (293-298 K), cells were rinsed twice with HBSS and treated with cell permeabilization buffer (16 uL of 0.5% Triton X-100) for 10 min at room temperature (293-298 K) before labeling. For mitochondrial membrane potential and mitochondrial measurements, pre-fixed cells were incubated with 50 uL of MitoTracker Red CMXRos (Invitrogen) at a concentration of 250 nM for 30 min before fixation. In the remaining cases, post-fixed cells were labeled by incubation with a multiplexed mixture of primary antibodies in HBSS for 60 min at room temperature (293-298 K) to detect immunoreactivity of c-Jun (1:500), phospho-histone H3 (1:100), phospho-histone H2A.x (1:200), p53 (1:400), alpha-tubulin (1:200) and Hoechst 33342 (2 ug/mL). Cells were labeled for multiplexed imaging on two separate plates: a) Hoechst 33342, MitoTracker Red, phospho-histone H3, and alpha-tubulin, and b) Hoechst 33342, phospho-histone H2A.x, and c-Jun. A final rinse with HBSS (50 uL) was performed before analysis. The primary and secondary antibodies for the proteins were phospho-histone H3 (rabbit anti-phospho-histone H3 and FITC-donkey anti-rabbit IgG), phospho-histone H2A.x (mouse anti-phospho-histone H2A.x and FITC-donkey anti-mouse IgG), c-Jun (rabbit anti-phospho-c-Jun and Cy3-donkey anti-rabbit IgG), p53 (sheep anti-p53 and Cy5-donkey anti-sheep IgG), alpha-tubulin (mouse anti-alpha-tubulin and Cy5-donkey anti-mouse IgG). These antibodies are available as the CellCiphr HepG2 assay kit (Millipore).Digital images of each well were captured using a Cellomics ArrayScan VTI (Thermo Scientific Cellomics) (0.8 NA objective, 0.63x optical coupler, and XF-93 filter set) at 20x magnification. The images were acquired using the autofocus feature of the ArrayScan instrument, which entails the following steps. First, the camera focuses on channel 1 (Hoechst 33342), where nuclei are identified. Second, a Z offset of 1 um is used for capturing mitochondria (MitoTracker Red). […]
On to `CC1=CC(=O)CC(C)(C)C1`, for which the outcome was inactive.
In the case of `On1ccccc1=S`, the call was inactive.
Still for that read-out and setting: with `O=C(O)c1cc(N=Nc2ccc(S(=O)(=O)Nc3ccccn3)cc2)ccc1O` the entry was “inactive”; with `Cc1ccc(S(=O)(=O)O)cc1C`, “inactive”.
Regarding `CC[C@H]1OC(=O)[C@H](C)[C@@H](O[C@H]2C[C@@](C)(OC)[C@@H](O)[C@H](C)O2)[C@H](C)[C@@H](O[C@@H]2O[C@H](C)C[C@H](N(C)C)[C@H]2O)[C@](C)(O)C[C@@H](C)C(=O)[C@H](C)[C@@H](O)[C@]1(C)O`, the result was inactive.
For the compound `CC(C)CC(C)(O)C#CC(C)(O)CC(C)C` (stereo not given), the outcome was inactive.
The same measure, in the same setting: the same measure for `Cc1ccc(O)cc1`: “inactive”.
Same read-out and setting: the same measure for `C1=CCCC=CCCC=CCC1`: “inactive”.
For `O=P(OC(CCl)CCl)(OC(CCl)CCl)OC(CCl)CCl`, the AC50 was 47.5 µM (active).
For `CC(O)CN(CCN(CC(C)O)CC(C)O)CC(C)O` (stereo not given), the result was inactive.
The same measure, in the same setting: with `Cc1ccc(C)c(O)c1` the entry was “inactive”; with `COc1ccc2sc(C(=O)Nc3nnn[nH]3)c(OC(C)C)c2c1`, “inactive”; with `CCOC(=O)COc1ccc2c(c1)CC(NCC(O)c1cccc(Cl)c1)CC2` (stereo not given), “inactive”.
Consider `Clc1nc(Cl)c(Cl)c(Cl)c1Cl`, for which the AC50 was 57.5 µM (active).
`CC(C)=CCCC(C)=CC=O`: the call was inactive.
Still for that read-out and setting: the same measure for `C1N2CN3CN1CN(C2)C3`: “inactive”; for `CCn1nc(Cc2ccccc2)cc1C1CCN(C[C@H]2C[C@H](N(C)[C@@H](C(=O)O)C(C)C)C[C@@H]2c2cccc(F)c2)CC1`: “inactive”; for `CC1(C)C(=O)N(Br)C(=O)N1Br`: “inactive”.
Still for that read-out and setting: with `CC(C)=CCC/C(C)=C\CO` the entry was “inactive”.
The same measure, in the same setting: with `O=C(O)c1cccc(Oc2ccccc2)c1` the entry was “inactive”; with `COCCOc1cc2cc(C(=O)NC3CCN(C(C)C)CC3)n(CC(=O)Nc3ccc(Cl)cn3)c2cn1`, “inactive”.
As for `CC[C@H](C)C(=O)O[C@H]1C[C@@H](C)C=C2C=C[C@H](C)[C@H](CC[C@@H]3C[C@@H](O)CC(=O)O3)[C@H]21`, the AC50 is 5.29 µM (active).
Consider `COC(=O)c1c(Cl)c(Cl)c(C(=O)OC)c(Cl)c1Cl`, for which the compound was called inactive.
`C=CCCCCCCCCC(=O)O`: the result was inactive.
Consider `CCCN(C1CCN(C(=O)C2CCNCC2)CC1)[C@@H]1CCc2ccc(OC)cc2C1`, for which the AC50 was 64 µM (active).
The same measure, in the same setting: the same measure for `COc1ccc(/C=C/S(=O)(=O)NC(=O)c2ccc(C)cc2Cl)cc1`: 100 µM (active).
Consider `CCCCCCc1ccc(O)cc1O`, for which the call was inactive.
As for `O=c1[nH]c2ccc(S(=O)CCN3CCC(Cc4ccc(F)cc4)CC3)cc2o1` (stereo not given), the AC50 is 111 µM (active).
With `COCCOCCOCCOC`, the call was inactive.
Same read-out and setting: with `Nc1nc2ncc(CNc3ccc(C(=O)N[C@@H](CCC(=O)O)C(=O)O)cc3)nc2c(=O)[nH]1` the entry was “inactive”; with `CC(C)CCCCCCCOC(=O)CCCCC(=O)OCCCCCCCC(C)C`, “inactive”.
Regarding `O=C(O)c1cccc(N(Cc2cccnc2)c2ccc(OC(F)F)c(OC(F)F)c2)c1`, the AC50 was 6.52 µM (active).
Still for that read-out and setting: with `CNS(=O)(=O)c1cc(C(=O)N2CCC(CCN3C4CCC3CC(n3c(C)nc5ccccc53)C4)(c3cccc(F)c3)CC2)c(Cl)cc1F` (stereo not given) the figure was 11.1 µM (active).
For `O=C(O)CC(O)C(=O)O` (stereo not given), the compound was classed as inactive.
Still for that read-out and setting: with `CN(C)c1ccc(N=NS(=O)(=O)O)cc1` the entry was “inactive”; with `CC(=O)c1ccc2c(c1)[C@H](NC(=O)c1ccc(F)cc1)[C@@H](O)C(C)(C)O2`, “inactive”.
On the same count and under the same terms, the same measure for `O=C1CCCCCN1`: “inactive”; for `COC(=O)c1ccccc1O`: “inactive”; for `CC/C(=C\C(=N/O)C(N)=O)C(C)[N+](=O)[O-]` (stereo not given): “inactive”.
`CCOCCO`: the outcome was inactive.

Source of the values: PubChem BioAssay (EPA / NIEHS).
